Measurements published in PubChem BioAssay AID1159580 (chemical genetic matrix, 2015).
Values joined by “and” are separate entries in the source; they are usually repeats but may differ in a detail not shown here. Equal values may be shown once. The whole screen tested about 5,500 compounds, of which about 2,000 (36%) were called active. Another 18% or so got no clear call; they are omitted. Cut-off read from the data, not from the text of the source: active = normalized growth mostly below about 0.91 (no sharp cut-off); inconclusive = no clear call, values can overlap the other calls; inactive = mostly above about 0.92. The list shows a part of the results.

Assay: chemical genetic growth profiling, strain panel (AID 1159580);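 note: tested at 20 µM; growth read once vehicle control cultures reached saturation at 30 °C; 1 = growth at the plate median or of vehicle wells; lower values mean less growth of the strain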
Details: S. cerevisiae deletion strains, growth OD

Measured: normalized growth

COc1ccc(/C=C/c2cc(O)cc(O)c2)cc1
active: locus YDL074C, strain BRE1, stronger effect = lower value 0.725 | locus YDL192W, strain arf1, stronger effect = lower value 0.729 | locus YDR101C, strain arx1, stronger effect = lower value 0.878 | locus YDR502C, strain sam2, stronger effect = lower value 0.846 | locus YEL061C, strain CIN8, stronger effect = lower value 0.864 | locus YER167W, strain BCK2, stronger effect = lower value 0.872 | locus YGL086W, strain mad1, stronger effect = lower value 0.854 | locus YGR078C, strain PAC10, stronger effect = lower value 0.803 | locus YGR135W, strain pre9, stronger effect = lower value 0.86 | locus YGR252W, strain gcn5, stronger effect = lower value 0.687 | locus YHR129C, strain ARP1, stronger effect = lower value 0.857 | locus YHR200W, strain rpn10, stronger effect = lower value 0.879 | locus YIL066C, strain RNR3, stronger effect = lower value 0.841
0.709 (active) and 0.967 (inactive): locus YJL095W, strain BCK1, stronger effect = lower value
0.863 (active) and 1.04 (inactive): locus YHR030C, strain SLT2, stronger effect = lower value
inactive: locus YAL021C, strain ccr4, stronger effect = lower value 0.984 | locus YAL026C, strain drs2, stronger effect = lower value 1.01 | locus YAL030W, strain snc1, stronger effect = lower value 1.01 | locus YBL061C, strain skt5, stronger effect = lower value 1.01 | locus YBR009C, strain hhf1, stronger effect = lower value 1 | locus YBR021W, strain FUR4, stronger effect = lower value 0.949 | locus YBR023C, strain chs3, stronger effect = lower value 1 | locus YBR171W, strain sec66, stronger effect = lower value 1.02 | locus YBR229C, strain ROT2, stronger effect = lower value 0.978 | locus YBR231C, strain swc5, stronger effect = lower value 1 | locus YBR279W, strain paf1, stronger effect = lower value 1 | locus YCL011C, strain gbp2, stronger effect = lower value 0.991 | locus YCL016C, strain dcc1, stronger effect = lower value 1 | locus YCL029C, strain bik1, stronger effect = lower value 0.931 | locus YCL061C, strain MRC1, stronger effect = lower value 0.999 | locus YCL069W, strain vba3, stronger effect = lower value 1.01 | locus YCR088W, strain abp1, stronger effect = lower value 1 | locus YDL005C, strain med2, stronger effect = lower value 1.01 | locus YDL035C, strain GPR1, stronger effect = lower value 0.868 | locus YDL040C, strain nat1, stronger effect = lower value 1.01 | locus YDL101C, strain DUN1, stronger effect = lower value 0.949 | locus YDL134C, strain PPH21, stronger effect = lower value 0.895 | locus YDL185W, strain tfp1, stronger effect = lower value 0.976 | locus YDR001C, strain nth1, stronger effect = lower value 1.01 | locus YDR069C, strain doa4, stronger effect = lower value 1.02 | locus YDR137W, strain rgp1, stronger effect = lower value 1.02 | locus YDR159W, strain sac3, stronger effect = lower value 1.01 | locus YDR162C, strain NBP2, stronger effect = lower value 0.866 | locus YDR195W, strain ref2 1.06 | locus YDR297W, strain sur2, stronger effect = lower value 1 | locus YDR318W, strain mcm21, stronger effect = lower value 0.919 | locus YDR334W, strain swr1, stronger effect = lower value 1.02 | locus YDR335W, strain msn5, stronger effect = lower value 0.999 | locus YDR388W, stronger effect = lower value 0.962 | locus YDR392W, strain spt3, stronger effect = lower value 0.982 | locus YEL003W, strain gim4, stronger effect = lower value 1.01 | locus YEL037C, strain rad23, stronger effect = lower value 1.01 | locus YEL061C, strain CIN8 (second series), stronger effect = lower value 1.01 | locus YER015W, strain faa2, stronger effect = lower value 0.998 | locus YER016W, strain bim1, stronger effect = lower value 1.01 | locus YER110C, stronger effect = lower value 0.956 | locus YER111C, strain swi4, stronger effect = lower value 1.01 | locus YER155C, strain BEM2 (second series), stronger effect = lower value 1 | locus YER155C, strain BEM2, stronger effect = lower value 0.945 | locus YFR010W, strain ubp6, stronger effect = lower value 1.01 | locus YGL078C, strain dbp3, stronger effect = lower value 0.946 | locus YGL167C, strain pmr1, stronger effect = lower value 1.01 | locus YGL173C, strain kem1, stronger effect = lower value 1.02 | locus YGL227W, strain vid30, stronger effect = lower value 1.01 | locus YGL240W, strain doc1, stronger effect = lower value 1 | locus YGL248W, strain PDE1, stronger effect = lower value 0.907 | locus YGL253W, strain hxk2, stronger effect = lower value 1.01 | locus YHR013C, strain ard1, stronger effect = lower value 1 | locus YHR027C, strain rpn1, stronger effect = lower value 0.998 | locus YHR079C, strain IRE1 (second series), stronger effect = lower value 0.974 | locus YHR079C, strain IRE1, stronger effect = lower value 1.01 | locus YHR094C, strain hxt1, stronger effect = lower value 0.96 | locus YHR142W, strain chs7, stronger effect = lower value 0.99 | locus YIL073C, strain SPO22, stronger effect = lower value 0.896 | locus YIL125W, strain kgd1, stronger effect = lower value 0.955 | locus YIR030C, strain dcg1, stronger effect = lower value 0.957 | locus YJL092W, strain hpr5, stronger effect = lower value 1.01 | locus YJL095W, strain BCK1 (second series), stronger effect = lower value 1.01 | locus YJL115W, strain asf1, stronger effect = lower value 1.01 | locus YJL129C, strain trk1, stronger effect = lower value 0.986 | locus YJL134W, strain LCB3, stronger effect = lower value 0.983 | locus YJL154C, strain vps35, stronger effect = lower value 1.01 | locus YJL164C, strain tpk1, stronger effect = lower value 0.986 | locus YJL166W, strain qcr8, stronger effect = lower value 1 | locus YJL168C, strain set2, stronger effect = lower value 0.969 | locus YJL187C, strain SWE1 (second series), stronger effect = lower value 0.89 | locus YJL187C, strain SWE1, stronger effect = lower value 0.997
